High-throughput results as filed in PubChem.
In the library only some 1.2% were active in any assay of this set; here they are far more common.
RGS8-Gao reg: regulators of human RGS8-Galphao interaction | hit rate 0.34% among 220,000 | multiplexed bead flow cytometry, RGS8-Galphao binding; actives lie on both sides | P09471 | response (percent of control binding), % at 10 µM | AID 1423; in the data active = response below about 60% or above about 140%; inactive = in between;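 also: Galphao activated as the GDP aluminium fluoride complex binding bead-coupled RGS8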
Target sequence (P09471 whole entry, looked up): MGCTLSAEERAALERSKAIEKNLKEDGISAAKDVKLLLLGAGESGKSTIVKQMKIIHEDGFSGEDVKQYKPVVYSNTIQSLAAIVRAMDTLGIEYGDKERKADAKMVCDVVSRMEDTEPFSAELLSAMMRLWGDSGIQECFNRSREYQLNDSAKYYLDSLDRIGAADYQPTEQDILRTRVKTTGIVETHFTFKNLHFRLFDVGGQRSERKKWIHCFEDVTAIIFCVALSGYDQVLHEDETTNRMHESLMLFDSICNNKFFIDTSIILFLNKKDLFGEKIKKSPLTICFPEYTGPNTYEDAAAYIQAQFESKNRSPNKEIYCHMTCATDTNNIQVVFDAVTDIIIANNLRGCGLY
RGS16-Gao: regulators of human RGS16-Galphao interaction; O15492+P09471; bead-based flow cytometry RGS16-Galphao binding, fluorescence; actives lie on both sides; binding response (% of control), % at 10 µM; hit rate 0.38% among 220,000; AID 1441;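 also: Galphao activated by GDP with aluminum fluoride before binding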
GSH fluor: GSH bead compound fluorescence profile | GSH beads flow cytometry, compound fluorescence 488/530 nm; stronger effect = higher value | fluorescence (KMESF) at 10 µM | hit rate 0.25% among 190,000 | AID 1776; in the data active = fluorescence above about 89;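 also: glutathione beads carrying GST-tagged Bcl family fusion proteins plus one bare bead set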
Avidin bead fluor: compound fluoresces at 488/530 nm on avidin beads. hit rate 0.38% among 220,000. fluorescence (KMESF) at 10 µM. AID 1775. compound fluorescence 488/530 nm, flow cytometry; stronger effect = higher value; in the data active = fluorescence above about 47
RGS7-Gao: human RGS7-Galphao interaction regulation; binding response (% of control), % at 10 µM; hit rate 0.35% among 220,000; P09471; Multiplexed bead flow cytometry, RGS7-Galphao binding; actives lie on both sides; in the data active = binding response below about 49% or above about 150%; inconclusive = no clear call, values can overlap the other calls; inactive = in between;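 also: fluorescent Galphao held in activated GDP-AlF4 state binding bead-coupled RGS7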
RGS4-Gao reg: modulates binding of RGS4 to human Galphao. P09471. Multiplexed bead flow cytometry; actives lie on both sides. binding response (% of control), % at 10 µM. hit rate 0.33% among 220,000. AID 1415; in the data active = binding response below about 49% or above about 150%; inactive = in between;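 also: fluorescent Galphao activated with aluminum fluoride binding bead-coupled RGS4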
RGS-Gao: RGS4-Galphao interaction regulator (human); AID 1504; hit rate 99% among 1,600; shares compounds with RGS16-Gao; multiplexed bead flow cytometry, RGS–Galpha-o binding; RGS4–Galpha-o binding response, % at 10 µM;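 also: fluorescently labeled Galpha-o bound to GDP with aluminium fluoride binding biotinylated RGS beads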
Target sequence (P09471 whole entry, looked up): as above
Target sequence (P49798 whole entry, looked up): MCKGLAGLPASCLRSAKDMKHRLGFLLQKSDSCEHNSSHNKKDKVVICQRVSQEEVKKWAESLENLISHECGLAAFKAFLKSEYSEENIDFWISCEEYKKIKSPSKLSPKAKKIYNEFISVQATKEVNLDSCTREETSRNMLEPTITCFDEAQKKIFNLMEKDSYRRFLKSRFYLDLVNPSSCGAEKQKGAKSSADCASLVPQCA
Biotin-avidin: counter-screen: compounds disrupting biotin binding to avidin beads. shares compounds with RGS16-Gao. streptavidin beads, fluorescein-biotin binding, flow cytometry. inhibition, % at 10 µM. 1,700 tested, under 10 active;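 active = inhibition above 50%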;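 also: median green fluorescence of gated singlet beads compared with DMSO control wells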
RGS8-Gao single: RGS8-Galphao interaction regulation, single point confirmation; shares compounds with RGS16-Gao; bead-based flow cytometry RGS8-Galphao binding, fluorescence; actives lie on both sides; binding response (% of control), % at 10 µM; hit rate 3% among 1,700; in the data active = binding response below about 72% or above about 130%; inactive = in between;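 also: Galphao activated as GDP AlF4 complex before binding bead RGS8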
RGS7-Gao confirm: RGS7-Galphao interaction regulation, single point confirmation; shares compounds with RGS16-Gao; hit rate 7.8% among 1,700; bead-based flow cytometry RGS7-Galphao binding; actives lie on both sides; AID 1837; response (percent of control binding), % at 10 µM; in the data active = response below about 75% or above about 130%; inactive = in between;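 also: fluorescent Galphao activated with GDP and aluminum fluoride binding bead-coupled RGS7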
RGS16-Gao single: RGS16-Galphao interaction regulation, single point confirmation; shares compounds with RGS16-Gao; bead-based flow cytometry, RGS16-Galphao binding; actives lie on both sides; response (% of control binding), % at 10 µM; hit rate 4% among 1,700; in the data active = response below about 74% or above about 130%; inactive = in between;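 also: Galphao activated as the GDP aluminium fluoride complex binding bead-coupled RGS16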
RGS4-Gao single: confirmation of regulators of human RGS4-Galphao interaction | shares compounds with RGS16-Gao | RGS4-Galphao binding, multiplexed bead flow cytometry; actives lie on both sides | binding response (% of control), % at 10 µM | hit rate 4% among 1,700 | AID 1840; in the data active = binding response below about 74% or above about 130%; inactive = in between
RGS19-Gao conf: confirmation of regulators of human RGS19-Galphao interaction; shares compounds with RGS16-Gao; bead-based flow cytometry RGS19-Galphao binding; actives lie on both sides; response (percent of control binding), % at 10 µM; hit rate 5% among 1,700; AID 1841; in the data active = response below about 50% or above about 160%; inactive = in between
Large screens that a line does not name were inactive (follow-up assays come after a bar, where shown); ! = not confirmed by another sample; [ ] = another dose, or the depositor's remark. Unless noted, no rule for the calls is given here.

Cc1ccc(-c2nnc(SCC(=O)N3CCCC3)o2)cc1C	none
O=C(NCc1cccnc1)c1ccccc1Br	none
CCOc1ccccc1-c1c2cc(O)c(=O)cc-2oc2cc(O)c(O)cc12	RGS7-Gao 42 | RGS-Gao 85 | Biotin-avidin inactive | RGS8-Gao single 64 | RGS7-Gao confirm 50 | RGS16-Gao single 63 | RGS4-Gao single inactive | RGS19-Gao conf 40
CC(=O)Nc1cnc2ccccc2n1	Avidin bead fluor 102, RGS7-Gao 180.8[activator] | RGS-Gao 113.0 | Biotin-avidin inactive | RGS8-Gao single inactive | RGS7-Gao confirm inactive | RGS16-Gao single inactive | RGS4-Gao single inactive | RGS19-Gao conf inactive
COc1cccc(CNC(=O)CCC2CCCN(C(=O)C3CCOCC3)C2)c1 (centres undefined)	none
Cn1nc(Oc2nc(N3CCOCC3)nc(N3CCOCC3)n2)ccc1=O	RGS8-Gao reg 12, RGS7-Gao -4.9, RGS4-Gao reg -23 | Biotin-avidin inactive | RGS8-Gao single inactive | RGS7-Gao confirm inactive | RGS16-Gao single inactive | RGS4-Gao single inactive | RGS19-Gao conf inactive
O=C(CN1CCC(n2nnc3cc(F)ccc32)CC1)Nc1ccc2c(c1)CCC2	none (no result: RGS8-Gao reg, RGS16-Gao, Avidin bead fluor, RGS7-Gao, RGS4-Gao reg) | Biotin-avidin inactive | RGS8-Gao single inactive | RGS7-Gao confirm inactive | RGS16-Gao single inactive | RGS4-Gao single inactive | RGS19-Gao conf inactive
CCOC(=O)C(NC(C)=O)(Nc1ccc(F)cc1)C(F)(F)F (centres undefined)	Avidin bead fluor 260, RGS7-Gao 205[activator] | RGS-Gao 138 | Biotin-avidin inactive | RGS8-Gao single inactive | RGS7-Gao confirm inactive | RGS16-Gao single inactive | RGS4-Gao single inactive | RGS19-Gao conf inactive
OC(CNCCC1C=Nc2ccccc21)Cn1c2ccc(Cl)cc2c2cc(Cl)ccc21 (centres undefined)	none
N=c1c2c(-c3ccccc3)c(-c3ccccc3)n(Cc3ccco3)c2ncn1Cc1ccccc1	none
NS(=O)(=O)c1ccc(-c2ccc(/C=C3\C(=O)Nc4cc(Cl)ccc43)o2)cc1	none
COc1ccc(/C=C/C(=O)NCC(=O)N/N=C(/CCC(=O)O)c2ccccc2)cc1	RGS7-Gao inconclusive (no result: GSH fluor)
Cc1cc(C(=O)CSc2nnc(-c3cccnc3)n2-c2ccccc2F)c(C)n1C	RGS8-Gao reg 11!, RGS16-Gao -0.8!, RGS7-Gao 5.0!, RGS4-Gao reg 6.8! | Biotin-avidin inactive | RGS8-Gao single inactive | RGS7-Gao confirm inactive | RGS16-Gao single inactive | RGS4-Gao single inactive | RGS19-Gao conf inactive
CCOC(=O)C1=NN(C(=O)COc2ccccc2)C(O)(c2ccc(Br)cc2)C1 (centres undefined)	none
Cc1ccc(NC2(c3nnnn3-c3c(C)cccc3C)CCCCC2)cc1	RGS16-Gao 280.8[activator] | RGS-Gao 116.1 | Biotin-avidin inactive | RGS8-Gao single inactive | RGS7-Gao confirm inactive | RGS16-Gao single inactive | RGS4-Gao single inactive | RGS19-Gao conf inactive
O=C(CN1C(=O)NC2(CCCCCCC2)C1=O)N1CCN(C(=O)c2ccco2)CC1	RGS16-Gao 199[activator] | RGS-Gao 120 | Biotin-avidin inactive | RGS8-Gao single inactive | RGS7-Gao confirm inactive | RGS16-Gao single inactive | RGS4-Gao single inactive | RGS19-Gao conf inactive
NC(=O)c1ccc(C23CC4CC(CC(C4)C2)C3)o1	RGS16-Gao 202[activator] | RGS-Gao 101 | Biotin-avidin inactive | RGS8-Gao single inactive | RGS7-Gao confirm inactive | RGS16-Gao single inactive | RGS4-Gao single inactive | RGS19-Gao conf inactive
CC1=NN(C(=O)CSCc2ccccc2)C(O)(c2ccc(F)cc2)C1 (centres undefined)	RGS7-Gao inconclusive
CN(C#N)c1nc(Cl)nc(Nc2cccc(Cl)c2)n1	none
CC(=O)N(C1=C(Cl)C(=O)c2ccccc2C1=O)C1CCCCC1	RGS8-Gao reg 54, RGS16-Gao 3.0, RGS7-Gao inconclusive (no result: GSH fluor) | RGS-Gao 87
Cc1ccc(S(=O)(=O)N(Cc2cc3cc4c(cc3[nH]c2=O)OCCO4)CC2CCCO2)cc1 (centres undefined)	none
CC(C)(C)NC(=O)NC(=O)COC(=O)c1cc[n+]([O-])cc1	Avidin bead fluor 207, RGS7-Gao 212[activator] | RGS-Gao 126 | Biotin-avidin inactive | RGS8-Gao single inactive | RGS7-Gao confirm inactive | RGS16-Gao single inactive | RGS4-Gao single inactive | RGS19-Gao conf inactive
O=C(/C=C/c1ccco1)Nc1ccc2nc3n(c(=O)c2c1)CCCC3	none
CC(=O)c1cccc(NC(=O)NCc2cccnc2)c1	none (no result: RGS8-Gao reg, RGS16-Gao, Avidin bead fluor, RGS7-Gao, RGS4-Gao reg) | Biotin-avidin inactive | RGS8-Gao single inactive | RGS7-Gao confirm inactive | RGS16-Gao single inactive | RGS4-Gao single inactive | RGS19-Gao conf inactive
C=CCn1c(SCC2CCCCO2)nc2sc(CC)cc2c1=O (centres undefined)	RGS7-Gao inconclusive (no result: GSH fluor, Avidin bead fluor)
COc1ccc(C(C)(C)C)cc1NC(=O)COC(=O)c1ccc([N+](=O)[O-])o1	none
Cc1[nH]cnc1CSCc1ccc(Cl)cc1	RGS8-Gao reg 146.7[activator], RGS16-Gao 192.0[activator] | RGS-Gao 134.1 | Biotin-avidin inactive | RGS8-Gao single inactive | RGS7-Gao confirm inactive | RGS16-Gao single inactive | RGS4-Gao single inactive | RGS19-Gao conf inactive
COc1ccc(C(=O)NCCc2nnc(SCC(=O)Nc3ccccc3F)n2C)cc1	Avidin bead fluor 80, RGS7-Gao 166[activator] | RGS-Gao 111 | Biotin-avidin inactive | RGS8-Gao single inactive | RGS7-Gao confirm inactive | RGS16-Gao single inactive | RGS4-Gao single inactive | RGS19-Gao conf inactive
O=C1C2CCCN2C(c2ccc(Br)cc2)N1c1ccc(F)cc1 (centres undefined)	none
CCOC(=O)C1CCCN(C2CC(=O)N(c3ccccc3)C2=O)C1 (centres undefined)	none
